# Test results reported in PubChem BioAssay.
# Records with an inconclusive call do not appear. Calls of active or inactive are those of the source.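 Rule for the calls, unless noted: active = inhibition above 54%, about 3 SD of non-fluorescent compounds; inactive = the rest.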
# Legend:
# [1] = yeast TOR pathway RPL19A-GFP modulators, primary screen, cell-based, S. cerevisiae, multiplex flow cytometry (AID 1862; in the data active = percent of DMSO control GFP below about 86%;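 note: lower values mimic rapamycin by blocking the RPL19A rise seen in DMSO cells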); details: S. cerevisiae RPL19A-GFP strain, flow cytometry fluorescence, 3 h; at 10 µM; stronger effect = lower value
# [2] = modulators of MEP2-GFP levels in yeast, primary screen, S. cerevisiae, multiplex flow cytometry (AID 1867;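 active = GFP response, as percent of the DMSO control, above the screen-wide mean plus 3 SD, about 139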;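 note: median GFP channel fluorescence of barcode-gated MEP2-GFP cells measured by flow cytometry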); details: S. cerevisiae MEP2-GFP strain, 3 h, at 10 µM, stronger effect = higher value, 100% means same as DMSO wells
# [3] = modulators of CIT2-GFP expression in yeast, primary screen, S. cerevisiae, GFP fusion, multiplex flow cytometry (AID 1870;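 active = percent response above a set limit, the screen-wide mean plus 3 SD, cut at about 130% in these data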;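 note: barcoded CIT2-GFP strain pooled with four other GFP strains with rapamycin as positive control; median GFP fluorescence per well over plate mean of DMSO wells so 100% = DMSO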); details: 3 h, at 10 µM, stronger effect = higher value
# [4] = modulators of LAP4-GFP expression in yeast, primary screen, S. cerevisiae, multiplex flow cytometry (AID 1873;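 active = GFP signal, as percent of the solvent control, above the screen mean plus 3 SD, about 149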); details: 3 h, at 10 µM, stronger effect = higher value
# [5] = inhibitors of CD8+ T cell-vesicle binding, pilot screen, LFA-1/ICAM-1 modulator project, MLPCN validation set, flow cytometry (AID 2523;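 active = response below a set limit, under 55% cells CD8-positive and vesicle-bound, and CD8 cells' 90th-percentile brightness under 279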;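 for vesicle binding response: mean PE anti-B7-1 fluorescence of CD8+ cells relative to row control; 100% = QL9-loaded vesicles with DMSO vehicle in the same plate row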); details: 2C mouse CD8+ T cells, at 7 µM, stronger effect = lower value; double positive events: measured here: CD8+/vesicle+ event percentage
# [6] = molecular target: Integrin beta-1 (Homo sapiens) + Integrin alpha-4 (Homo sapiens) (UniProt P13612+P05556); assay: inhibition of HUTS-21 binding to VLA-4, pilot screen, VLA-4 allosteric modulator project, U937 cells, HUTS-21 mAb, flow cytometry, validation set (AID 2674;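 active = inhibition above 50%, about 3 SD of the validation set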;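 note: antibody binding induced by the VLA-4 ligand LDV present at three times its Kd; 0% = LDV ligand with antibody and no compound and 100% = antibody without LDV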); details: HUTS-21 LIBS mAb binding, at 6.7 µM, stronger effect = higher value, binding induced by LDV ligand
# [7] = superoxide lowering in aged yeast cells, pilot screen, validation compound set (AID 2706;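 active = superoxide response below 65% of plate, a cut near 3 SD across the whole screen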;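 note: yeast exposed to compound for one week at 30 degrees C before staining; 100% = mean of all compound wells on the same plate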); details: S. cerevisiae aging, superoxide DHE fluorescence; at 10 µM, stronger effect = lower value
# [8] = molecular target: Beta-adrenergic receptor kinase 1 (Homo sapiens) (UniProt P25098); assay: GRK2 binders displacing RNA aptamer, biochemical, validation, human GRK2, bead flow cytometry (AID 488806;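 active = aptamer binding inhibition above 30%, about 3 SD of noise from non-fluorescent compounds; inactive = inhibition at or below 30%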); details: bead-bound GRK2, FAM-aptamer displacement, at 10 µM, stronger effect = higher value
# [9] = molecular target: Beta-2 adrenergic receptor (Homo sapiens) (UniProt P07550); assay: beta2AR agonists driving receptor internalization, pilot screen, cell-based, FAP fluorogen, flow cytometry, validation set (AID 504459;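 active = percent response above 42, roughly 3 SD of non-fluorescent test compounds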;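 note: agonist-driven loss of surface beta2AR via internalization measured by FAP dye flow cytometry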); details: Am2.2-beta2AR cells, FAP surface receptor flow cytometry; at 10 µM; stronger effect = higher value
# [10] = molecular target: AP-2 complex subunit beta (Homo sapiens) (UniProt P63010); assay: inhibitors of arrestin peptide binding to AP2, pilot screen, biochemical, validation set, GST-AP2 beads, flow cytometry (AID 504541); details: FITC arrestin peptide, at 10 µM, stronger effect = higher value, AP2 beta2 appendage fragment, R879A mutant;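 note: AP2 carries R879A mutation and is captured from E. coli lysate; bead-bound FITC arrestin peptide fluorescence measuring arrestin peptide binding to AP2; 0% = DMSO wells and 100% = excess unlabeled arrestin peptide control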
# [11] = yeast V-ATPase proton transport modulators, S. cerevisiae, pHLuorin, HTS validation (AID 504600; in the data active = response above about 15%;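 note: plate controls were DMSO for no effect and reference compound for full effect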); details: S. cerevisiae pHLuorin cytosolic pH, at 10 µM, stronger effect = higher value
# [12] = tested on: anti-desmoglein-3 scFv antibody binding to human DSG3; assay: inhibitors of anti-DSG3 scFv binding to DSG3, pilot screen, biochemical, validation compound set, bead-based, flow cytometry (AID 588368;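 active = binding below the plate cutoff, the plate median minus 3 SD, with a reading above zero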;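 note: signal is the median channel fluorescence of bead-bound GFP antibody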); details: Protein G beads, DSG3-Fc, scFv-GFP binding, at 10 µM, stronger effect = lower value
# [13] = inhibitors of fungal efflux pumps CDR1, CDR2, MDR1, pilot screen, validation compound set, multiplex, phenotypic (AID 588506;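 active = efflux inhibition above 0.42, the validation set average plus 4 SD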;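 note: Nile Red retained in cells so higher fluorescence means more efflux inhibition; 0 = negative control wells and 1 = enniatin B 25 µM full block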); details: S. cerevisiae pump-expressing triplex, Nile Red efflux flow cytometry; at 10 µM; stronger effect = higher value; the pumps come from Candida albicans
# [14] = molecular target: ATP-binding cassette sub-family B member 6 (Homo sapiens) (UniProt Q9NP58); assay: ABCB6 transporter inhibitors, pilot screen, K562-ABCB6 cells, flow cytometry, validation set (AID 588550;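 active = inhibition above the screen-wide mean plus 3 SD, about 51%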;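 note: 0% = DMSO wells and 100% = benzethonium chloride 70 µM positive control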); details: K562-ABCB6 porphyrin accumulation, 1 h, at 10 µM, stronger effect = higher value
# [15] = promoters of myeloid differentiation in arrested cells, primary screen, cell-based, GFP/MAC1 double positive, flow cytometry, validation set (AID 588685;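 active = differentiation response of at least 50%, scaled between solvent and reference control, from cells with both markers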;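 note: compound exposure lasts four days before antibody staining and flow analysis; 0% = DMSO wells and 100% = 5 µM fulvestrant positive control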); details: ER-HoxA9 marrow cells, stronger effect = higher value, normalized: vehicle 0, fulvestrant 100
# [16] = modulators of AGP1-GFP expression in yeast TOR pathway, primary screen, cell-based, multiplex flow cytometry, S. cerevisiae (AID 1887;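 active = GFP signal above the screen-wide mean plus 3 SD, that is over about 124.5% of the solvent control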;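 note: AGP1-GFP fusion strain of S. cerevisiae within a five-strain barcoded multiplex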); details: 3 h, at 10 µM, stronger effect = higher value
# [17] = RPL19A-GFP modulators, yeast TOR pathway, confirmation, cell-based, S. cerevisiae, flow cytometry, cherry picks, mother/daughter gates (AID 2270;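 active = GFP response below 50% of the DMSO control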); details: S. cerevisiae RPL19A-GFP strain, 3 h, at 10 µM, stronger effect = lower value, 100 = same GFP as DMSO wells
# [18] = LAP4-GFP expression modulators in yeast, confirmation, cell-based, cherry picks, flow cytometry, mother/daughter gates (AID 2271;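 active = GFP response above 150% of the DMSO control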;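 note: ratio of sample to DMSO plate mean so 100% equals DMSO level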); details: S. cerevisiae LAP4-GFP strain, 3 h, at 10 µM, stronger effect = higher value, 100 means same as DMSO control
# [19] = modulators of MEP2-GFP levels in yeast, confirmation, S. cerevisiae, flow cytometry GFP, cherry picks (AID 2272;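 active = GFP response above 150% of the DMSO control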;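 note: ratio of well signal to plate DMSO mean so 100% equals DMSO level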); details: S. cerevisiae MEP2-GFP strain, 3 h, at 10 µM, stronger effect = higher value
# [20] = modulators of CIT2-GFP expression in yeast, confirmation, S. cerevisiae, GFP fusion, cherry picks, mother/daughter gates (AID 2274;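 active = GFP response above 150% of the DMSO level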); details: S. cerevisiae CIT2-GFP strain, flow cytometry, 3 h, at 10 µM, stronger effect = higher value
# [21] = measured here: daughter cell gate
# [22] = measured here: mother cell gate
# Sequence of Beta-2 adrenergic receptor (Homo sapiens) (P07550 whole entry, looked up, the tested form may be a part): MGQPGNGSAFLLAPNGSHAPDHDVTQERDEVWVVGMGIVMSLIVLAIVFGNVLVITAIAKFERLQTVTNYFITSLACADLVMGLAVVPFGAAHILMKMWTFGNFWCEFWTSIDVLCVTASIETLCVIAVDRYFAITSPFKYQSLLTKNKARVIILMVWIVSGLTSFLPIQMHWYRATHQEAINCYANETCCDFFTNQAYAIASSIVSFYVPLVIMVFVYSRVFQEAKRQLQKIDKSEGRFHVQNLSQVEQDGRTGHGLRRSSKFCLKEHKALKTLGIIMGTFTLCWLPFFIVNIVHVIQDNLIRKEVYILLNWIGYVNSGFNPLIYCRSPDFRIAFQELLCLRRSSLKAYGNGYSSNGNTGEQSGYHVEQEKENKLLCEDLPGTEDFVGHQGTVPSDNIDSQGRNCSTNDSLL
# Sequence of ATP-binding cassette sub-family B member 6 (Homo sapiens) (Q9NP58 whole entry, looked up): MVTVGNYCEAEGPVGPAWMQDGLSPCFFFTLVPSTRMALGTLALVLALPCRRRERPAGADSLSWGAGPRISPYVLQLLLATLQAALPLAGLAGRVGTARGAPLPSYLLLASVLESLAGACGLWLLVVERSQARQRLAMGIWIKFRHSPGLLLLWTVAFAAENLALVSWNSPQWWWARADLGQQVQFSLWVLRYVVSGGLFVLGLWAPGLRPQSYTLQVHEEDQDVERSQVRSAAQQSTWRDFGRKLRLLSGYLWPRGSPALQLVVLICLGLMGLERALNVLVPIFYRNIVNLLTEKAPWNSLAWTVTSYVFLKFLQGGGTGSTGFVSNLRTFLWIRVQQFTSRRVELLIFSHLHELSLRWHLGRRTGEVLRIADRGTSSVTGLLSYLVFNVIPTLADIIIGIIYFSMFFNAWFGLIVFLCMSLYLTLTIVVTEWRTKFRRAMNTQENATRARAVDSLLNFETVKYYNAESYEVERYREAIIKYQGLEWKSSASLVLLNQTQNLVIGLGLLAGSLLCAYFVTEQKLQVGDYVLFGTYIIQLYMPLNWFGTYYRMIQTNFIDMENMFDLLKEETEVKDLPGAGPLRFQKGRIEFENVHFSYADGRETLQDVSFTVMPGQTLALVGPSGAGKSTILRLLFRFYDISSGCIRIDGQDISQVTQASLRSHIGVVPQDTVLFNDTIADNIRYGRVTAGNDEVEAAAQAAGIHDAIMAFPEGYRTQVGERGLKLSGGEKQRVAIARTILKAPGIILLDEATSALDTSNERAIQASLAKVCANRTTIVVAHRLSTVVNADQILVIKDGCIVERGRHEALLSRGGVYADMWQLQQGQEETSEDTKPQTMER
# Sequence of Integrin beta-1 (Homo sapiens) + Integrin alpha-4 (Homo sapiens) (P05556 whole entry, looked up): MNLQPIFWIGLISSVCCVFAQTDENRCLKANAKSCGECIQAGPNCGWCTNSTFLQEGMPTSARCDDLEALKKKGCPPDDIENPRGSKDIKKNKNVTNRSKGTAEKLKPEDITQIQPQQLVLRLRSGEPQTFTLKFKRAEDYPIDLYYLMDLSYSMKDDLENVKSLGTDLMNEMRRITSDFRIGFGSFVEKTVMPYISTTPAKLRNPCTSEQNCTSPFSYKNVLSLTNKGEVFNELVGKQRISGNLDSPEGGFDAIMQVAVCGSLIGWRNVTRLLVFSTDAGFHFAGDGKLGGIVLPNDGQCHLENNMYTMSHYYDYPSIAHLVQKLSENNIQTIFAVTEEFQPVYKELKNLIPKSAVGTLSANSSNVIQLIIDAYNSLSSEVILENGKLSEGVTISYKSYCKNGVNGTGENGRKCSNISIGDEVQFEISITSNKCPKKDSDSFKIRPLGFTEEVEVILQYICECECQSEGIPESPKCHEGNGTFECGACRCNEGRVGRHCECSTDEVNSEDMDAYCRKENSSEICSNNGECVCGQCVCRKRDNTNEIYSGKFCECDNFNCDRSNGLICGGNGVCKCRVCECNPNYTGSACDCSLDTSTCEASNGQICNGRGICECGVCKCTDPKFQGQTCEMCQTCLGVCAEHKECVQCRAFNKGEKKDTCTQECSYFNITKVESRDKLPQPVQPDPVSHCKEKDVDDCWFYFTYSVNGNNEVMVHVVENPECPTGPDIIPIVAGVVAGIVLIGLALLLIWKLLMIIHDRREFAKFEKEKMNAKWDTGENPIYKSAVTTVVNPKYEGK
# Sequence of Integrin beta-1 (Homo sapiens) + Integrin alpha-4 (Homo sapiens) (P13612 whole entry, looked up): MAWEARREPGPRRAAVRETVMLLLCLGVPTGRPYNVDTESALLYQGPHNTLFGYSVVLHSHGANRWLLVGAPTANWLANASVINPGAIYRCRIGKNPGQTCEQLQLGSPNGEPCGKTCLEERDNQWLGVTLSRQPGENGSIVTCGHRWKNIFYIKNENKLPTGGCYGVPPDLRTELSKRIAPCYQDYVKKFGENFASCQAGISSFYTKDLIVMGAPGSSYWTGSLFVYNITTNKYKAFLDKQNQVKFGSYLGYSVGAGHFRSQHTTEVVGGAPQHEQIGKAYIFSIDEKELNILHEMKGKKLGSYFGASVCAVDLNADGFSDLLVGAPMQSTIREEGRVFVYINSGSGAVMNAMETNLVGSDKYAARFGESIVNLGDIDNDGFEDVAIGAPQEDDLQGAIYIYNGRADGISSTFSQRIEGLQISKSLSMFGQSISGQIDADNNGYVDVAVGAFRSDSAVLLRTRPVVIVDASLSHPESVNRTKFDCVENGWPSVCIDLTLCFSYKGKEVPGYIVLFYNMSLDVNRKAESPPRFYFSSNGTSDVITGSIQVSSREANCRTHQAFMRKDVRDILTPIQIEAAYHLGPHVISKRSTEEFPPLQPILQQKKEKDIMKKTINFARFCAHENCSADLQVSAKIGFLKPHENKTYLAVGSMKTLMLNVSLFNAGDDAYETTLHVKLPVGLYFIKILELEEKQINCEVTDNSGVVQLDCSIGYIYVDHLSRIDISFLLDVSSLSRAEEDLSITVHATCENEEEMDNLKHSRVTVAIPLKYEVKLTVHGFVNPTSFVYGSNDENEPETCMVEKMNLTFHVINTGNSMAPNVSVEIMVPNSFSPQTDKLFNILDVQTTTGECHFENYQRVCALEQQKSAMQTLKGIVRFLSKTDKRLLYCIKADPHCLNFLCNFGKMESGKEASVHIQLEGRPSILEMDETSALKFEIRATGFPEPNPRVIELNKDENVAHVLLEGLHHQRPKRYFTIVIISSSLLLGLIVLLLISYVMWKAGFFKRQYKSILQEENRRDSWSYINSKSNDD
# Sequence of Beta-adrenergic receptor kinase 1 (Homo sapiens) (P25098 whole entry, looked up): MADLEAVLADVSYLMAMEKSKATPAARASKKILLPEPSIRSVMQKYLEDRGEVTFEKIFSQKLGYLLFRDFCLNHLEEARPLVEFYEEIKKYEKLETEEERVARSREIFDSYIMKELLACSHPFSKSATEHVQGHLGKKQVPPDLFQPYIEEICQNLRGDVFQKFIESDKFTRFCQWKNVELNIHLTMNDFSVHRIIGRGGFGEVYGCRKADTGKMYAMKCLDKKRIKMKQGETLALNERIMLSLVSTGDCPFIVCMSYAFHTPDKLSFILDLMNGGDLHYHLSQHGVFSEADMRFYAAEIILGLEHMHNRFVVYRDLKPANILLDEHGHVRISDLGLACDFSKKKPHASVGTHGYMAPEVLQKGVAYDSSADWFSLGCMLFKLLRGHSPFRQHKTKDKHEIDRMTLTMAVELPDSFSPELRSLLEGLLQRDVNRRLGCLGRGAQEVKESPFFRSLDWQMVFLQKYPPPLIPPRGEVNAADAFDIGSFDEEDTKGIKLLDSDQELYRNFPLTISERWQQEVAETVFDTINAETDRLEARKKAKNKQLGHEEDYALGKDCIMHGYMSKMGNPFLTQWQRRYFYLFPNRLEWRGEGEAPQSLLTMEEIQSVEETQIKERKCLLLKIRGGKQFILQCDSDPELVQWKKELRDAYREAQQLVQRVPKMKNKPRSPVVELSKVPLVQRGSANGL
# Sequence of AP-2 complex subunit beta (Homo sapiens) (P63010 whole entry, looked up, the tested form may be a part, one chain of several): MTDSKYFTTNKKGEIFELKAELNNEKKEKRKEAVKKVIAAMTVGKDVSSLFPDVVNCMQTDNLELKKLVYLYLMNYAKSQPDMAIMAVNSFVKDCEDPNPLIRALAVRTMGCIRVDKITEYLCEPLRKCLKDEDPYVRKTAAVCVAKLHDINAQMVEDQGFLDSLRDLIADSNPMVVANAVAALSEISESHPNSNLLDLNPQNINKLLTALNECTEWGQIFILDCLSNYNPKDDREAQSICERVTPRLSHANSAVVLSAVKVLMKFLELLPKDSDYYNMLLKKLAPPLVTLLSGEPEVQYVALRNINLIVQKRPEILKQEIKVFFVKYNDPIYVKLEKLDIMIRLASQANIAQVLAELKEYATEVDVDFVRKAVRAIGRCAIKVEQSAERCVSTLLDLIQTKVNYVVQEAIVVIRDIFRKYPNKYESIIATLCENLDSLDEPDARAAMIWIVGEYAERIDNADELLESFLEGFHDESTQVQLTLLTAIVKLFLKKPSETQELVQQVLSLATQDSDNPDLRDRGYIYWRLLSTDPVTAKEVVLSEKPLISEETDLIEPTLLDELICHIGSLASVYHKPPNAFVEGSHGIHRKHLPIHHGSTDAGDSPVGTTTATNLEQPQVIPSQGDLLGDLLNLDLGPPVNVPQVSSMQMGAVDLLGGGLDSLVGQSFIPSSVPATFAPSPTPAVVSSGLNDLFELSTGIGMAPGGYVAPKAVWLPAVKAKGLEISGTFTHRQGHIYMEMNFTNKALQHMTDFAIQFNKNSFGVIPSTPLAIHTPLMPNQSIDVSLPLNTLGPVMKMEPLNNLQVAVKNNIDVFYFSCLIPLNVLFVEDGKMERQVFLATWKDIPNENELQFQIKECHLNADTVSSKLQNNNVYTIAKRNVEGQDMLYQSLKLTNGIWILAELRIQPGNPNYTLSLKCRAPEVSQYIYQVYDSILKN
structure (smiles),measurement,setting,value
Cc1c(OC(=O)CNC(=O)OC(C)(C)C)ccc2c3c(c(=O)oc12)CCC3,percent of DMSO control GFP,[1],93.3% (inactive)
same,GFP response vs DMSO,[2],123% (inactive)
same,percent response of DMSO control,[3],90% (inactive)
same,GFP response vs DMSO,[4],80.3% (inactive)
same,double positive events,[5],60.3%
same,vesicle binding response,[5],210% (inactive)
same,inhibition,[6],9.37% (inactive)
same,superoxide response (% of plate),[7],101% (inactive)
same,aptamer binding inhibition,[8],-1% (inactive)
same,response,[9],-1.96% (inactive)
same,inhibition,[10],4.15% (inactive)
same,response,[11],0.35% (inactive)
same,binding (% of control),[12],107% (inactive)
same,efflux inhibition (fraction of control),[13],0.01 (inactive)
same,inhibition,[14],1% (inactive)
same,differentiation response,[15],0% (inactive)
OC[C@@H](O)[C@@H](O[C@H]1O[C@H](CO)[C@@H](O)[C@H](O)[C@H]1O)[C@H](O)[C@@H](O)CO,percent of DMSO control GFP,[1],102% (inactive)
same,GFP response vs DMSO,[2],103% (inactive)
same,percent response of DMSO control,[3],88.4% (inactive)
same,GFP response vs DMSO,[4],92% (inactive)
same,"GFP response, % of DMSO",[16],95% (inactive)
same,double positive events,[5],65%
same,vesicle binding response,[5],208% (inactive)
same,aptamer binding inhibition,[8],0% (inactive)
same,response,[9],-1.29% (inactive)
same,inhibition,[10],13.8% (inactive)
same,response,[11],-1.56% (inactive)
same,binding (% of control),[12],102% (inactive)
same,efflux inhibition (fraction of control),[13],0.8 (active)
same,inhibition,[14],-1% (inactive)
same,differentiation response,[15],20.8% (inactive)
Nc1nc2c(ncn2COCCO)c(=O)[nH]1,percent of DMSO control GFP,[1],78.1% (active)
same,GFP response vs DMSO,[2],123% (inactive)
same,percent response of DMSO control,[3],103% (inactive)
same,GFP response vs DMSO,[4],74.8% (inactive)
same,GFP response vs DMSO,[17],100% (inactive)
same,GFP response vs DMSO,[17]; [21],101%
same,GFP response vs DMSO,[17]; [22],100%
same,GFP response relative to DMSO,[18],101% (inactive)
same,GFP response relative to DMSO,[18]; measured here: daughter cell gate response,97.9%
same,GFP response relative to DMSO,[18]; measured here: mother cell gate response,100%
same,GFP response vs DMSO,[19],99.5% (inactive)
same,"GFP response, % of DMSO",[20],101% (inactive)
same,"GFP response, % of DMSO",[20]; [21],104%
same,"GFP response, % of DMSO",[20]; [22],100%
same,double positive events,[5],63.1%
same,vesicle binding response,[5],154% (inactive)
same,inhibition,[6],16.2% (inactive)
same,superoxide response (% of plate),[7],83.2% (inactive)
same,aptamer binding inhibition,[8],6% (inactive)
same,response,[9],-6.98% (inactive)
same,inhibition,[10],-5.88% (inactive)
same,response,[11],0.6% (inactive)
same,binding (% of control),[12],107% (inactive)
same,efflux inhibition (fraction of control),[13],-0.09 (inactive)
same,inhibition,[14],0% (inactive)
same,differentiation response,[15],-4.91% (inactive)
CC(=O)N1N=C(c2cccs2)CC1c1ccc(C)o1 (centres undefined),percent of DMSO control GFP,[1],92.8% (inactive)
same,GFP response vs DMSO,[2],131% (inactive)
same,percent response of DMSO control,[3],91.3% (inactive)
same,GFP response vs DMSO,[4],78.7% (inactive)
same,double positive events,[5],55.8%
same,vesicle binding response,[5],145% (inactive)
same,inhibition,[6],11.3% (inactive)
same,superoxide response (% of plate),[7],117% (inactive)
same,aptamer binding inhibition,[8],0% (inactive)
same,response,[9],-10.5% (inactive)
same,inhibition,[10],-6.28% (inactive)
same,response,[11],-0.52% (inactive)
same,binding (% of control),[12],96.7% (inactive)
same,efflux inhibition (fraction of control),[13],0.45 (active)
same,inhibition,[14],9% (inactive)
same,differentiation response,[15],-4.91% (inactive)
COc1ccc(Cc2nc(-c3ccc(Br)cc3)no2)cc1,percent of DMSO control GFP,[1],100% (inactive)
same,GFP response vs DMSO,[2],103% (inactive)
same,percent response of DMSO control,[3],101% (inactive)
same,GFP response vs DMSO,[4],95.3% (inactive)
same,"GFP response, % of DMSO",[16],102% (inactive)
same,double positive events,[5],40%
same,inhibition,[6],-12.9% (inactive)
same,superoxide response (% of plate),[7],117% (inactive)
same,aptamer binding inhibition,[8],-1% (inactive)
same,response,[9],-5.31% (inactive)
same,inhibition,[10],58.9% (active)
same,response,[11],-2.85% (inactive)
same,binding (% of control),[12],99.3% (inactive)
same,efflux inhibition (fraction of control),[13],0.14 (inactive)
same,inhibition,[14],-4% (inactive)
same,differentiation response,[15],48.1% (inactive)
